# Calls of active or inactive are those of the source. Cut-off read from the data, not from the text of the source, unless noted: active = inhibition above about 80%; inactive = the rest.
# How the values were obtained:
# [1] = growth inhibition, single agent or in combination, cell-based, chromothripsis tumors, cisplatin or BGB combos (AID 1671449); conditions: LFS_MB_P medulloblastoma cells;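 note: cells exposed for 96 hours; 0% = vehicle DMSO and 100% = killing by high DMSO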
# [2] = growth inhibition, single agent and combos, cell-based, chromothripsis tumors, cisplatin or BGB combos (AID 1671450); conditions: HDN33 neuroblastoma cells, stronger effect = higher value;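 note: cells exposed to compound for four days; 0% = vehicle DMSO and 100% = cell killing by high DMSO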
# [3] = growth inhibition, single agents and combos, ICB984, cell-based, cisplatin or BGB combos, synergistic combos for chromothripsis tumors (AID 1671451; call rule not given here;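 note: cells exposed for 96 hours before readout; 0% = vehicle DMSO and 100% = killing by high DMSO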); conditions: ICB984 medulloblastoma cells, drug combinations, stronger effect = higher value
# [4] = growth inhibition, single agents and combos, LFS_MB_1R, cell-based, cisplatin or BGB combos, synergistic combos for chromothripsis tumors (AID 1671452); conditions: LFS_MB_1R medulloblastoma cells, stronger effect = higher value;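 note: cells exposed for 96 hours before readout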
# [5] = growth inhibition, single agents and combos, HTB85, cell-based, BGB or cisplatin IC20 combos, synergistic combos for chromothripsis tumors (AID 1671453); conditions: HTB85 osteosarcoma cells, drug combinations, stronger effect = higher value;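 note: cells exposed for 96 hours before readout; 0% = vehicle DMSO and 100% = high DMSO killing control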
# [6] = growth inhibition, single agents and combos, CRL2098, cell-based, BGB or cisplatin IC20 combos, synergistic combos for chromothripsis tumors (AID 1671454); conditions: CRL2098 osteosarcoma cells, drug combinations, stronger effect = higher value;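 note: cells exposed for 96 h before readout; 0% = vehicle DMSO and 100% = killing by high DMSO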
# [7] = growth inhibition, single agents and combos, HD-MB03, cell-based, BGB or cisplatin IC20 combos, synergistic combos for chromothripsis tumors (AID 1671455; in the data active = inhibition above about 83%;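 note: 0% = vehicle DMSO and 100% = high DMSO as cytotoxic control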); conditions: HD-MB03 medulloblastoma cells, stronger effect = higher value
# [8] = growth inhibition, single agents and combos, UWB1.289, cell-based, BGB or cisplatin combos, synergistic combos for chromothripsis tumors (AID 1671456); conditions: UWB1.289 ovarian carcinoma cells, stronger effect = higher value;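 note: cells exposed to compound for four days; 0% = vehicle DMSO and 100% = killing by high DMSO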
# [9] = growth inhibition, single agents and combos, LFS_MB_2R, cell-based, cisplatin combos, synergistic combos for chromothripsis tumors (AID 1671457); conditions: LFS_MB_2R medulloblastoma cells, stronger effect = higher value;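 note: cells exposed to compound for four days before readout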
# [10] = growth inhibition, MDA-MB-436, cell-based, BGB or cisplatin combos, synergistic combos for chromothripsis tumors (AID 1671458; call rule not given here;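 note: cells exposed for 96 hours; 0% = vehicle DMSO and 100% = killing by high DMSO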); conditions: MDA-MB-436 breast carcinoma growth inhibition, drug combinations, stronger effect = higher value
# [11] = UWB1.289_BRCA1 ovarian cancer growth, cell-based, BGB or cisplatin combinations (AID 1671459); conditions: UWB1.289 BRCA1 ovarian carcinoma, drug combinations, stronger effect = higher value
# [12] = drug combination toxicity in non-malignant astrocytes – cell-based, BGB or cisplatin IC20 combos, cytotoxicity control for chromothriptic childhood tumor combination screen (AID 1671460); conditions: Human astrocytes, viability inhibition, drug combinations, at 0.5 µM, stronger effect = higher value;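 note: cells exposed to compounds for 96 hours before viability readout; 0% = vehicle and 100% = killing control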
# [13] = BT084 cell growth, single and combined drugs, ICGC_MB145, cisplatin and BGB IC40 combos (AID 1671461); conditions: BT084 medulloblastoma cells, drug combinations, stronger effect = higher value;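 note: cells exposed to drugs for 96 hours; 0% = vehicle DMSO and 100% = high DMSO full killing control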
# [14] = RCMB18 cell growth, single agent and combined, cisplatin and BGB IC40 combos (AID 1671462); conditions: RCMB18 medulloblastoma cells, stronger effect = higher value;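 note: cells exposed to compound for four days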
# [15] = CRL1545 cell growth, single agent and combined, cisplatin and BGB IC20 combos (AID 1671464); conditions: CRL1545 osteosarcoma cells, stronger effect = higher value;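 note: cells exposed to compound for 96 hours before readout; 0% = vehicle DMSO and 100% = high DMSO killing control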
# [16] = compounds altering circadian rhythm period length – cell-based, LOPAC library, luminescence reporter (AID 2774; call rule not given here;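 note: values are relative to mean of DMSO wells on each plate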); conditions: circadian reporter cells, at 7 µM, actives lie on both sides
# [17] = galactose survival enhancers in mitochondrial complex I cybrids – cell-based, galactose medium, ATP luminescence, primary screen (AID 1645843;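 active = z-score of at least 1.8 in each of two replicates, scored against plate mean and spread of sample wells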;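 note: positive z means more ATP and so rescue of galactose-driven cybrid death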); conditions: complex I mutant cybrid cells, 72 h, stronger effect = higher value
# [18] = measured here: combination with BGB IC40, at 0.05 µM
# [19] = measured here: with BGB IC20 combination, at 0.5 µM
# [20] = measured here: with cisplatin IC20 combination, at 0.5 µM
# [21] = measured here: combination with cisplatin, at 0.5 µM
# [22] = measured here: combination with cisplatin, at 5 µM
structure (smiles),measurement,setting,value
CC1(C)C(C(=O)Nc2ccc(S(=O)(=O)c3ccc(NC(=O)C4C(C)(C)C4(C)C)cc3)cc2)C1(C)C,inhibition,"[1]; at 0.5 µM, stronger effect = higher value",-7.93% (inactive)
same,inhibition,"[1]; measured here: combination with BGB IC20, at 0.005 µM",-18.4%
same,inhibition,"[1]; measured here: combination with BGB IC40, at 0.005 µM",-46.1%
same,inhibition,[1]; [18],-26.3%
same,inhibition,"[1]; measured here: combination with cisplatin, at 0.5 µM, stronger effect = higher value",-30.9%
same,inhibition,"[1]; measured here: combination with cisplatin, at 5 µM, stronger effect = higher value",-41.5%
same,inhibition,"[2]; BGB combo, at 5 µM",-17.4%
same,inhibition,[2]; at 0.5 µM,-53.9% (inactive)
same,inhibition,"[2]; cisplatin combo, at 5 µM",-66.6%
same,inhibition,[2]; [19],-56.4%
same,inhibition,[2]; [20],-51.1%
same,inhibition,"[2]; single agent, at 5 µM",-24.6%
same,inhibition,"[3]; BGB IC20 combo, at 0.005 µM",-19.6%
same,inhibition,"[3]; BGB IC40 combo, at 0.005 µM",-21.6%
same,inhibition,"[3]; BGB IC40 combo, at 0.05 µM",0.527%
same,inhibition,[3]; at 0.5 µM,-22.6% (inactive)
same,inhibition,"[3]; cisplatin combo, at 0.05 µM",-4.5%
same,inhibition,"[3]; cisplatin combo, at 0.5 µM",-42.3%
same,inhibition,"[3]; cisplatin combo, at 5 µM",-31.4%
same,inhibition,"[3]; measured here: 5 uM single agent, at 5 µM",-26.8%
same,inhibition,[4]; at 0.5 µM,-36.5% (inactive)
same,inhibition,[4]; [18],-27.2%
same,inhibition,[4]; [21],-46.1%
same,inhibition,[4]; [22],-61.4%
same,inhibition,[5]; at 0.5 µM,-37.5% (inactive)
same,inhibition,"[5]; measured here: with BGB IC20, at 0.5 µM",-37%
same,inhibition,"[5]; measured here: with BGB IC20, at 5 µM",-16.1%
same,inhibition,"[5]; measured here: with cisplatin IC20, at 0.5 µM",-31.9%
same,inhibition,"[5]; measured here: with cisplatin IC20, at 5 µM",-19.7%
same,inhibition,"[5]; single agent, at 5 µM",-8.34%
same,inhibition,[6]; at 0.5 µM,-53.9% (inactive)
same,inhibition,"[6]; measured here: combination with BGB at IC20, at 0.5 µM",-51.4%
same,inhibition,"[6]; measured here: combination with cisplatin at IC20, at 0.5 µM",-77.7%
same,inhibition,[7]; at 0.5 µM,-19.9% (inactive)
same,inhibition,"[7]; measured here: combo with BGB at IC20, at 0.5 µM",-12.1%
same,inhibition,"[7]; measured here: combo with cisplatin at IC20, at 0.5 µM",-33.5%
same,inhibition,[8]; at 0.5 µM,-16.5% (inactive)
same,inhibition,"[8]; measured here: inhibition with BGB combination, at 0.05 µM",-34%
same,inhibition,"[8]; measured here: inhibition with cisplatin combination, at 0.05 µM",-37.9%
same,inhibition,[9]; at 0.5 µM,-14.5% (inactive)
same,inhibition,[9]; [21],-16.8%
same,inhibition,[9]; [22],-6.76%
same,inhibition,[10]; at 0.5 µM,-18.2% (inactive)
same,inhibition,"[10]; measured here: BGB combination, at 0.5 µM",-21%
same,inhibition,"[10]; measured here: BGB combination, at 5 µM",-4.44%
same,inhibition,"[10]; measured here: cisplatin combination, at 0.5 µM",-40.7%
same,inhibition,"[10]; measured here: cisplatin combination, at 5 µM",-26%
same,inhibition,"[11]; BGB combination, concentration series, at 5 µM",2.97%
same,inhibition,[11]; at 0.5 µM,-24.5% (inactive)
same,inhibition,"[11]; cisplatin combination, concentration series, at 5 µM",-16%
same,inhibition,[12],4.8% (inactive)
same,inhibition,[12]; measured here: combo with BGB IC20,12.4%
same,inhibition,[12]; measured here: combo with cisplatin IC20,-16.1%
same,inhibition,[13]; at 0.5 µM,-6.8% (inactive)
same,inhibition,"[13]; cisplatin combination, at 0.5 µM",-4.81%
same,inhibition,"[13]; cisplatin combination, at 5 µM",-82%
same,inhibition,"[13]; measured here: BGB IC40 combination 0.05 uM, at 0.05 µM",-20.9%
same,inhibition,"[13]; single agent, at 5 µM",2.54%
same,inhibition,[14]; at 0.5 µM,-8.5% (inactive)
same,inhibition,"[14]; cisplatin combo, at 5 µM",-42.1%
same,inhibition,"[14]; measured here: BGB IC40 combination, at 0.05 µM",3.16%
same,inhibition,[14]; [21],-23.3%
same,inhibition,"[14]; single agent, at 5 µM",22.7%
same,inhibition,[15]; at 0.5 µM,-34.4% (inactive)
same,inhibition,[15]; [19],-61.8%
same,inhibition,[15]; [20],-22.6%
same,inhibition,"[15]; single agent, at 0.05 µM",-37.3%
same,inhibition,"[15]; single agent, at 5 µM",14.2%
CN1CCC23CCCC[C@H]2C1Cc1ccc(O)cc13 (stereo partly drawn),period change,[16],-0.06 h (inactive)
COc1cc(CCN)ccc1O,period change,[16],-0.1 h (inactive)
CC1(C)C(C(=O)N2CCC(n3cc(C4CC4)nn3)CC2)C1(C)C,z-score,[17],-0.525 (inactive)
C[C@]12CC[C@H]3[C@@H](CCC4C[C@H](O)CC[C@@]43C)[C@@H]1CC[C@@H]2O (stereo partly drawn),period change,[16],0.065 h (inactive)
CN1C[C@@H](CS(=O)(=O)N(C)C)C[C@@H]2c3cccc4c3c(cn4C)C[C@H]21,period change,[16],-0.105 h (inactive)
